In PubChem BioAssay (NCI):
This is part of a sample that, as a whole, favours compounds with a hit. Of some 79,000 tested, about 15% had one in any assay. A number with no mark means an inactive call. Calls of active or inactive are those of the source. Rule as the data show it: active = growth inhibition above about 70%; inactive = the rest.

What was measured:
[1] = NCI Yeast Anticancer Drug Screen. Data for the rad50 strain (AID 155);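 also: 0% = growth of vehicle-only cultures of the same strain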; settings: S. cerevisiae rad50 strain growth inhibition, stronger effect = higher value
In short: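 A DNA repair-deficient yeast mutant serves as the test organism; compound-induced growth inhibition is calculated against vehicle-treated cells.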

[2] = NCI Yeast Anticancer Drug Screen. Data for the mec2-1 strain (AID 157); settings: S. cerevisiae mec2-1 strain, stronger effect = higher value
In short: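 Strain: mec2-1 (DNA repair/cell cycle alteration). Compound exposure, then growth measured; inhibition expressed relative to vehicle.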

[3] = NCI Yeast Anticancer Drug Screen. Data for the sgs1 mgt1 strain (AID 161);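 also: 0% = growth of cultures given vehicle only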; settings: S. cerevisiae sgs1 mgt1 strain, stronger effect = higher value
In short: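 Test agents were incubated with a DNA-repair-mutant yeast strain. Growth was then read and compared against vehicle-treated controls.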

[4] = NCI Yeast Anticancer Drug Screen. Data for the cln2 rad14 strain (AID 165);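 also: 0% = growth equal to vehicle treated cultures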; settings: S. cerevisiae cln2 rad14 strain, stronger effect = higher value
In short: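 Compounds are applied to the cln2 rad14 yeast strain, and growth is then compared with that of vehicle-treated cultures to give inhibition.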

[5] = NCI Yeast Anticancer Drug Screen. Data for the bub3 strain (AID 167); settings: S. cerevisiae bub3 mutant strain, stronger effect = higher value
In short: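 Inhibition values come from growth of compound-treated mutant yeast normalised to vehicle-treated controls.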

[6] = NCI Yeast Anticancer Drug Screen. Data for the mlh1 rad18 strain (AID 175); settings: S. cerevisiae mlh1 rad18 strain growth inhibition, stronger effect = higher value
In short: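 Read-out is yeast growth inhibition, calculated against vehicle-only controls. The compound was applied to a strain engineered with DNA damage repair alterations.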

[7] = at 5.0 µM (retest, dose inferred, filed as 0.5)
[8] = at 50.0 µM (retest, dose inferred, filed as 5.0)

`CC(=O)OC1C2C3C(C=CC2[C@H]1OC(C)=O)C1C3C=CC2C1C(OC(C)=O)[C@@H]2OC(C)=O` (stereo partly specified) showed a growth inhibition [1, 7] of 3%, a growth inhibition [1, 8] of 14% and a growth inhibition ([1]; at 50.0 µM) of 18.4%. For the same compound, the growth inhibition [2, 7] was -1%, the growth inhibition [2, 8] was 21% and the growth inhibition ([2]; at 50.0 µM) was 11.8%. It also gave a growth inhibition [3, 7] of -173%, a growth inhibition [3, 8] of 11% and a growth inhibition ([3]; at 50.0 µM) of 5.2%. For the same compound, the growth inhibition [4, 7] was -2%, the growth inhibition [4, 8] was 13% and the growth inhibition ([4]; at 50.0 µM) was 14.3%. For the same compound, the growth inhibition [5, 7] was -2%, the growth inhibition [5, 8] was 4% and the growth inhibition ([5]; at 50.0 µM) was -1.9%. It also gave a growth inhibition [6, 7] of 12%, a growth inhibition [6, 8] of 30% and a growth inhibition ([6]; at 50.0 µM) of 12.9%.
Work on `O=S(=O)(N=S(c1ccc(Cl)cc1)c1ccc(Cl)cc1)c1ccccc1` yielded a growth inhibition [1, 7] of 0%, a growth inhibition [1, 8] of 10% and a growth inhibition ([1]; at 50.0 µM) of 49.2%. It also gave a growth inhibition [2, 7] of -8%, a growth inhibition [2, 8] of 5% and a growth inhibition ([2]; at 50.0 µM) of -14.4%. For the same compound, the growth inhibition [3, 7] was -1%, the growth inhibition [3, 8] was 12% and the growth inhibition ([3]; at 50.0 µM) was 4.5%. For the same compound, the growth inhibition [4, 7] was 9%, the growth inhibition [4, 8] was 28% and the growth inhibition ([4]; at 50.0 µM) was -32.4%. It also gave a growth inhibition [5, 7] of 5%, a growth inhibition [5, 8] of 19% and a growth inhibition ([5]; at 50.0 µM) of 27.2%. It also gave a growth inhibition [6, 7] of 0%, a growth inhibition [6, 8] of 10% and a growth inhibition ([6]; at 50.0 µM) of 12.8%.
In the case of `COC1=CC(=O)C(C#CCOCc2ccccc2)=CC1=O`, the growth inhibition [1, 7] is reported as 12%, the growth inhibition [1, 8] is reported as 99% (active) and the growth inhibition ([1]; at 50.0 µM) is reported as 99.1% (active). The growth inhibition [2, 7] was 0%, the growth inhibition [2, 8] was 99% (active) and the growth inhibition ([2]; at 50.0 µM) was 99.2% (active). For the same compound, the growth inhibition [3, 7] was -6%, the growth inhibition [3, 8] was 79% (active) and the growth inhibition ([3]; at 50.0 µM) was 99% (active). For the same compound, the growth inhibition [4, 7] was -8%, the growth inhibition [4, 8] was 98% (active) and the growth inhibition ([4]; at 50.0 µM) was 94.7% (active). For the same compound, the growth inhibition [5, 7] was -16%, the growth inhibition [5, 8] was 99% (active) and the growth inhibition ([5]; at 50.0 µM) was 93% (active). For the same compound, the growth inhibition [6, 7] was 8%, the growth inhibition [6, 8] was 99% (active) and the growth inhibition ([6]; at 50.0 µM) was 98.8% (active).
`O=C(N/N=C/c1ccccc1O)c1ccccc1-n1cccc1` showed a growth inhibition [1, 7] of 52%, a growth inhibition [1, 8] of 64% and a growth inhibition ([1]; at 50.0 µM) of 53.6%. The growth inhibition [2, 7] was 30%, the growth inhibition [2, 8] was 53% and the growth inhibition ([2]; at 50.0 µM) was 36.6%. The growth inhibition [3, 7] was 43%, the growth inhibition [3, 8] was 81% (active) and the growth inhibition ([3]; at 50.0 µM) was 80% (active). For the same compound, the growth inhibition [4, 7] was 32%, the growth inhibition [4, 8] was 49% and the growth inhibition ([4]; at 50.0 µM) was 45%. For the same compound, the growth inhibition [5, 7] was 41%, the growth inhibition [5, 8] was 71% (active) and the growth inhibition ([5]; at 50.0 µM) was 62.7%.
For `CCOC(=O)CN1CCC(C(=O)CC2(O)C3(Cl)C4(Cl)C5(Cl)C(Cl)(Cl)C6(Cl)C4(Cl)C2(Cl)C6(Cl)C53Cl)CC1` (stereo unspecified), the growth inhibition [1, 7] was 30%, the growth inhibition [1, 8] was 98% (active) and the growth inhibition ([1]; at 50.0 µM) was 98.8% (active). For the same compound, the growth inhibition [2, 7] was 2%, the growth inhibition [2, 8] was 99% (active) and the growth inhibition ([2]; at 50.0 µM) was 99.2% (active). The growth inhibition [3, 7] was 51%, the growth inhibition [3, 8] was 99% (active) and the growth inhibition ([3]; at 50.0 µM) was 50.5%. The growth inhibition [4, 7] was 58%, the growth inhibition [4, 8] was 98% (active) and the growth inhibition ([4]; at 50.0 µM) was 98.5% (active). For the same compound, the growth inhibition [5, 7] was 20%, the growth inhibition [5, 8] was 98% (active) and the growth inhibition ([5]; at 50.0 µM) was 99.1% (active).
For `Cc1ccc(C2(O)c3ccccc3-c3ccccc32)cc1`, the growth inhibition [1, 7] was 4%, the growth inhibition [1, 8] was 98% (active) and the growth inhibition ([1]; at 50.0 µM) was 99.2% (active). For the same compound, the growth inhibition [2, 7] was 8%, the growth inhibition [2, 8] was 100% (active) and the growth inhibition ([2]; at 50.0 µM) was 99.2% (active). For the same compound, the growth inhibition [3, 7] was 15%, the growth inhibition [3, 8] was 99% (active) and the growth inhibition ([3]; at 50.0 µM) was 99.2% (active). The growth inhibition [4, 7] was -9%, the growth inhibition [4, 8] was 99% (active) and the growth inhibition ([4]; at 50.0 µM) was 98.2% (active). The growth inhibition [5, 7] was -8%, the growth inhibition [5, 8] was 99% (active) and the growth inhibition ([5]; at 50.0 µM) was 99.3% (active). The growth inhibition [6, 7] was -4%, the growth inhibition [6, 8] was 98% (active) and the growth inhibition ([6]; at 50.0 µM) was 99% (active).
With `COc1cc(C2C(C(=O)O)=C(C)Oc3cc4c(cc32)OCO4)cc(OC)c1OC` (stereo unspecified) the growth inhibition [1, 7] was 91% (active), the growth inhibition [1, 8] was 90% (active) and the growth inhibition ([1]; at 50.0 µM) was 94.2% (active). For the same compound, the growth inhibition [2, 7] was 70% (active), the growth inhibition [2, 8] was 88% (active) and the growth inhibition ([2]; at 50.0 µM) was 92.8% (active). The growth inhibition [3, 7] was 77% (active), the growth inhibition [3, 8] was 93% (active) and the growth inhibition ([3]; at 50.0 µM) was 97% (active). The growth inhibition [4, 7] was 82% (active), the growth inhibition [4, 8] was 91% (active) and the growth inhibition ([4]; at 50.0 µM) was 88.8% (active). For the same compound, the growth inhibition [5, 7] was 86% (active), the growth inhibition [5, 8] was 87% (active) and the growth inhibition ([5]; at 50.0 µM) was 48.5%.
With `COC(=O)Nc1nc2ccc(CCC(=O)c3c(C)oc(C)c3-c3ccc(NC(C)=O)cc3)cc2[nH]1` the growth inhibition [1, 7] was 4%, the growth inhibition [1, 8] was 79% (active) and the growth inhibition ([1]; at 50.0 µM) was 58.1%. It also gave a growth inhibition [2, 7] of 4%, a growth inhibition [2, 8] of 55% and a growth inhibition ([2]; at 50.0 µM) of 37.3%. The growth inhibition [3, 7] was 5%, the growth inhibition [3, 8] was 78% (active) and the growth inhibition ([3]; at 50.0 µM) was 75.8% (active). For the same compound, the growth inhibition [4, 7] was 6%, the growth inhibition [4, 8] was 67% and the growth inhibition ([4]; at 50.0 µM) was 27.4%. For the same compound, the growth inhibition [5, 7] was 5%, the growth inhibition [5, 8] was 70% (active) and the growth inhibition ([5]; at 50.0 µM) was 26.1%. The growth inhibition [6, 7] was -2%, the growth inhibition [6, 8] was 69% and the growth inhibition ([6]; at 50.0 µM) was 60.7%.
For `COc1cc(/C=C2\CCc3ccccc3C2=O)ccc1O`, the growth inhibition [1, 7] was -18%, the growth inhibition [1, 8] was 99% (active) and the growth inhibition ([1]; at 50.0 µM) was 89.2% (active). The growth inhibition [2, 7] was -14%, the growth inhibition [2, 8] was 100% (active) and the growth inhibition ([2]; at 50.0 µM) was 92.2% (active). The growth inhibition [3, 7] was -28%, the growth inhibition [3, 8] was 99% (active) and the growth inhibition ([3]; at 50.0 µM) was 88% (active). For the same compound, the growth inhibition [4, 7] was 5%, the growth inhibition [4, 8] was 99% (active) and the growth inhibition ([4]; at 50.0 µM) was 90.8% (active). The growth inhibition [5, 7] was 24%, the growth inhibition [5, 8] was 99% (active) and the growth inhibition ([5]; at 50.0 µM) was 91.5% (active). For the same compound, the growth inhibition [6, 7] was -20%, the growth inhibition [6, 8] was 99% (active) and the growth inhibition ([6]; at 50.0 µM) was 84.3% (active).
For `C=CC(=O)N1C/C(=C\c2ccc(F)cc2)C(=O)/C(=C/c2ccc(F)cc2)C1`, the growth inhibition [1, 7] was 21%, the growth inhibition [1, 8] was 75% (active) and the growth inhibition ([1]; at 50.0 µM) was 52%. The growth inhibition [2, 7] was 14%, the growth inhibition [2, 8] was 77% (active) and the growth inhibition ([2]; at 50.0 µM) was 26.1%. For the same compound, the growth inhibition [3, 7] was 14%, the growth inhibition [3, 8] was 88% (active) and the growth inhibition ([3]; at 50.0 µM) was 90.2% (active). For the same compound, the growth inhibition [4, 7] was 19%, the growth inhibition [4, 8] was 81% (active) and the growth inhibition ([4]; at 50.0 µM) was 78.5% (active). For the same compound, the growth inhibition [5, 7] was 21%, the growth inhibition [5, 8] was 94% (active) and the growth inhibition ([5]; at 50.0 µM) was 88.6% (active). For the same compound, the growth inhibition [6, 7] was 18%, the growth inhibition [6, 8] was 91% (active) and the growth inhibition ([6]; at 50.0 µM) was 88.1% (active).
